# Experimental data taken from PubChem BioAssay.
# Calls of active or inactive are those of the source. Unless noted, the rule behind the calls is not given here.
# Legend:
# [1] = Brca1-Bard1 BiLC signal decrease – luminescence, single concentration, counter-screen for Mdm2/MdmX interaction inhibitor project, confirmation (AID 504668); conditions: Brca1/Bard1 bimolecular luciferase complementation counterscreen, at 8 µM, stronger effect = higher value
# PEG-3 [2] = biological target: PEG-3 (UniProt Q6IN02); assay: inhibition of PEG-3 promoter-driven reporter – cell-based, HeLa, luciferase, CREF/GAPDH counter-screen panel, dose response (AID 624167); conditions: CREF/GAPDH counter-screens; HeLa PEG-Prom luciferase reporter, overnight, run 1, dose range 1, at 100 µM (top of the series) unless noted
# PEG-3 [3] = biological target: PEG-3 (UniProt Q6IN02); assay: as above; conditions: CREF/GAPDH counter-screens; HeLa PEG-Prom luciferase reporter, overnight, run 2, dose range 1, at 100 µM (top of the series) unless noted
# Rat fibroblasts (CREF) [4] = assay: as above; conditions: CREF/GAPDH counter-screens; run 1, dose range 1, at 100 µM (top of the series)
# Rat fibroblasts (CREF) [5] = assay: as above; conditions: CREF/GAPDH counter-screens; run 2, dose range 1, at 100 µM (top of the series)
# [6] = biological target: Tumor necrosis factor receptor superfamily member 10B (Homo sapiens) (UniProt O14763); assay: viability loss of caspase-8 NB7 cells with TRAIL – with/without TRAIL, luminescence panel, confirmation (AID 651596; in the data active = activity above about 50%); conditions: NB7 neuroblastoma + caspase-8, TRAIL sensitization, NB7 Caspase-8, with TRAIL, mean of runs, at 10 µM, stronger effect = higher value
# [7] = as above; conditions: NB7 neuroblastoma + caspase-8, without TRAIL, NB7 Caspase-8, without TRAIL, mean of runs, at 10 µM
# [8] = NFkB reporter suppression in cystic fibrosis bronchial cells – cell-based, uHTS hits, panel, cytotoxicity readout, dose response (AID 624344); conditions: CF bronchial epithelial cells, PAF-induced NFkB reporter inhibition, with PAF, run 1; at 79 µM (top of the series) unless noted
# [9] = as above; conditions: CF bronchial epithelial cells, PAF-induced NFkB reporter inhibition, with PAF, run 2; at 79 µM (top of the series) unless noted
# Chain of PEG-3 (Q6IN02 whole entry, looked up): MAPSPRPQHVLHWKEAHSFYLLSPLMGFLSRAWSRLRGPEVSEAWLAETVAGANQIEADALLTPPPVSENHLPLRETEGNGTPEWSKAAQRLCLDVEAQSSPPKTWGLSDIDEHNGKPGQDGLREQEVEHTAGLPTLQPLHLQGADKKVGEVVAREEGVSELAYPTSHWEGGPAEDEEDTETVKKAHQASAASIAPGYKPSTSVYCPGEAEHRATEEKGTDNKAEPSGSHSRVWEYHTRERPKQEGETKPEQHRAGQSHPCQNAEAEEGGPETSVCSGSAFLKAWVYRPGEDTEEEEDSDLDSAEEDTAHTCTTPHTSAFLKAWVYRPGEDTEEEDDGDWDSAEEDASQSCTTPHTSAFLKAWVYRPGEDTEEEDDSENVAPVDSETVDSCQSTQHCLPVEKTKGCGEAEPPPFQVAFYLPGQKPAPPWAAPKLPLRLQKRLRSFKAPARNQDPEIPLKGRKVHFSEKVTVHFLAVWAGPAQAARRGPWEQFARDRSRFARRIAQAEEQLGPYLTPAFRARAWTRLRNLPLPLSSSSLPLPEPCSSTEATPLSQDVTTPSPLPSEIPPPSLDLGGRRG
# Chain of Tumor necrosis factor receptor superfamily member 10B (Homo sapiens) (O14763 whole entry, looked up): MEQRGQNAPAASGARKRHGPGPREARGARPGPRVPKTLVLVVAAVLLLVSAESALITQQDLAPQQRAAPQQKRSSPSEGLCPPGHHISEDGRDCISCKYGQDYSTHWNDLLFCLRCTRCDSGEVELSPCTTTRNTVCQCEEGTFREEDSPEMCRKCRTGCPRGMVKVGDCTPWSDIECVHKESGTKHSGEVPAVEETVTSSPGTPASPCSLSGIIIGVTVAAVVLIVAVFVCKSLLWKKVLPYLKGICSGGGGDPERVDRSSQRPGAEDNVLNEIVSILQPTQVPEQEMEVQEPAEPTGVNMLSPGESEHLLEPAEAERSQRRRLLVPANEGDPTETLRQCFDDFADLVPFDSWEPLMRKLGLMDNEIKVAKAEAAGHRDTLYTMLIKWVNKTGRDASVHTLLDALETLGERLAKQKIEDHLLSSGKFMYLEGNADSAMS
compound,measurement,setting,value
O=C(Nc1ccc([N+](=O)[O-])cc1)C(=O)Nc1cccc(C(=O)O)c1,inhibition,[1],31% (active)
same,inhibition,PEG-3 [2],92.5%
same,inhibition,PEG-3 [3],95%
same,inhibition,Rat fibroblasts (CREF) [4],97.5%
same,inhibition,Rat fibroblasts (CREF) [5],96.8%
COc1ccc(C(=O)CN2C(=O)c3ccccc3S2(=O)=O)cc1,inhibition,[1],25.5% (active)
same,inhibition,PEG-3 [2],99.1%
same,inhibition,PEG-3 [3],97.6%
same,inhibition,Rat fibroblasts (CREF) [4],96.6%
same,inhibition,Rat fibroblasts (CREF) [5],97.6%
same,activity,[6],70.2%
same,activity,[7],70.8%
COc1ccc(C(NC(C)=O)c2ccc3cccnc3c2O)c(OC)c1 (configuration not stated),inhibition,[1],31.2% (active)
same,inhibition,PEG-3 [2],64.7%
same,inhibition,PEG-3 [3],59.9%
same,inhibition,Rat fibroblasts (CREF) [4],-4.86%
same,inhibition,Rat fibroblasts (CREF) [5],50.2%
Cc1ccc2nc(-c3ccccc3)cn2c1,inhibition,[1],32.2% (active)
same,inhibition,PEG-3 [2],97.5%
same,inhibition,PEG-3 [3],99%
same,inhibition,Rat fibroblasts (CREF) [4],100%
same,inhibition,Rat fibroblasts (CREF) [5],99.1%
same,activity,[6],94%
same,activity,[7],93.9%
COc1ccc(-c2nsc3c(N4CCCCC4C)ncnc23)cc1 (configuration not stated),inhibition,[1],24.8% (active)
same,inhibition,PEG-3 [2],89.7%
same,inhibition,PEG-3 [3],93.5%
same,activity,[6],86.8%
same,activity,[7],87.7%
COc1cccc(NC(=O)Nc2nnc(CC(=O)NCc3ccccc3)s2)c1,inhibition,[1],35.1% (active)
same,inhibition,[8],79.8%
same,inhibition,[9],83.7%
Cc1nc2cc(-c3ccccc3)sc2c(=O)n1N,inhibition,[1],30% (active)
same,inhibition,PEG-3 [2],102%
same,inhibition,PEG-3 [3],97.8%
same,inhibition,Rat fibroblasts (CREF) [4],93.7%
same,inhibition,Rat fibroblasts (CREF) [5],92%
same,activity,[6],73.1%
same,activity,[7],73.6%
COc1ccc2[nH]c3c(c2c1)CCNC3=O,inhibition,[1],34.4% (active)
same,inhibition,[8],103%
same,inhibition,[9],103%
Cc1ccc(C(=O)O/N=C(\N)c2ccccn2)cc1,inhibition,[1],34% (active)
same,inhibition,PEG-3 [2],102%
same,inhibition,PEG-3 [3],100%
same,inhibition,Rat fibroblasts (CREF) [4],100%
same,inhibition,Rat fibroblasts (CREF) [5],101%
Cc1ccc(C(=O)Nc2cc3ccccc3oc2=O)cc1,inhibition,[1],31.8% (active)
same,inhibition,PEG-3 [2],84.5%
same,inhibition,PEG-3 [3],78.7%
same,inhibition,Rat fibroblasts (CREF) [4],84.6%
same,inhibition,Rat fibroblasts (CREF) [5],87.1%
O=C(Nc1ccc(N2CCOCC2)cc1)c1cnsn1,inhibition,[1],32.1% (active)
same,inhibition,PEG-3 [2],96.4%
same,inhibition,PEG-3 [3],98.9%
same,inhibition,Rat fibroblasts (CREF) [4],97.9%
same,inhibition,Rat fibroblasts (CREF) [5],60.2%
same,activity,[6],78.7%
same,activity,[7],75.9%
Cc1cccc(CNc2ncnc3ccc(-c4ccoc4)cc23)c1,inhibition,[1],23.8% (active)
same,inhibition,[8],114%
same,inhibition,[9],106%
CC(=O)c1cccc(NC(=O)Nc2cccnc2)c1,inhibition,[1],27.6% (active)
same,inhibition,[8],119%
same,inhibition,[9],93.2%
CCn1c(Oc2ccccc2F)nc2c1c(=O)n(C)c(=O)n2C,inhibition,[1],23.1% (active)
same,inhibition,[8],113%
same,inhibition,[9],96.5%
CCN(CC)S(=O)(=O)c1ccc(NC(=O)Nc2cccc(C(F)(F)F)c2)cc1,inhibition,[1],35.2% (active)
same,inhibition,[8],114%
same,inhibition,[9],99.2%
same,activity,[6],82.6%
same,activity,[7],71.3%
CCC(C)Oc1cc(-c2ccnc(Nc3cccc(Cl)c3)n2)ccn1 (configuration not stated),inhibition,[1],25.4% (active)
same,inhibition,[8],102%
same,inhibition,[9],117%
COc1ccc(-c2cn[nH]c2-c2ccc(O)cc2O)cc1,inhibition,[1],25.3% (active)
same,inhibition,[8],104%
same,inhibition,[9],112%
O=C(Nc1nc2ccc(F)cc2s1)C1CCN(S(=O)(=O)c2cc([N+](=O)[O-])ccc2Cl)CC1,inhibition,[1],25.5% (active)
same,inhibition,[8],105%
same,inhibition,[9],112%
Nc1ncnc(NCc2ccc(F)cc2)c1[N+](=O)[O-],inhibition,[1],27% (active)
same,inhibition,[8],99%
same,inhibition,[9],98.9%
CC(C)CN=C(NS(=O)(=O)c1ccccc1)C(Cl)(Cl)Cl,inhibition,[1],35.9% (active)
same,inhibition,[8],102%
same,inhibition,[9],112%
Cc1ccc2nc(C(F)(F)F)c(C#N)c(N)c2c1,inhibition,[1],25.7% (active)
same,inhibition,[8],114%
same,inhibition,[9],106%
O=C(Nc1cccc2[nH]ncc12)c1ccc(F)cc1,inhibition,[1],25% (active)
same,inhibition,[8],102%
same,inhibition,[9],95.5%
CCN1CCN(Cc2ccc(NC(=O)c3ccc(C)c(NC(=O)C(=O)c4c[nH]c5ccccc45)c3)cc2C(F)(F)F)CC1,inhibition,[1],30.8% (active)
same,inhibition,[8],103%
same,inhibition,[9],112%
Cc1cccc(Nc2ncnc3ccc(Br)cc23)c1,inhibition,[1],25.6% (active)
same,inhibition,[8],103%
same,inhibition,[9],110%
Cc1[nH]nc2ncc(C(=O)c3ccccc3O)cc12,inhibition,[1],30.4% (active)
same,inhibition,[8],109%
same,inhibition,[9],92.1%
OCCCNc1ncnc2scc(-c3ccc(Cl)cc3)c12,inhibition,[1],33.2% (active)
same,inhibition,[8],115%
same,inhibition,[9],103%
Cn1c(=O)c2c(nc(Oc3ccc4ccccc4c3)n2C)n(C)c1=O,inhibition,[1],33.6% (active)
same,inhibition,[8],93.3%
same,inhibition,[9],81.7%
Clc1cncc(Cl)c1N/N=C/c1ccncc1,inhibition,[1],27.6% (active)
same,inhibition,[8],105%
same,inhibition,[9],118%
CCOc1ccc(-n2c(C)c(C(C)=O)c3cc(O)ccc32)cc1,inhibition,[1],31.2% (active)
same,inhibition,[8],90%
same,inhibition,[9],88.2%
Cc1ccc(NC(=O)Nc2nnc(-c3ccncc3)s2)cc1C,inhibition,[1],23.3% (active)
same,inhibition,[8],102%
same,inhibition,[9],114%
Cc1c(C=O)c(C=O)c(C)n1Cc1ccccc1,inhibition,[1],30.8% (active)
same,inhibition,[8],118%
same,inhibition,[9],103%
COC1(OC)C=CC(=O)C=C1NC(=O)c1ccccc1OC(C)=O,inhibition,[1],35.6% (active)
same,inhibition,[8],101%
same,inhibition,[9],113%
c1cc2[nH]snc2c2nc(C3CC3)nc12,inhibition,[1],26.4% (active)
same,inhibition,[8],101%
same,inhibition,[9],118%
Cn1nnnc1Sc1ncnc2scc(-c3ccc[nH]3)c12,inhibition,[1],29.2% (active)
same,inhibition,[8],66.8%
same,inhibition,[9],61.6%
Cn1c(Oc2ccc(Cl)cc2)c(C=O)c2ccccc21,inhibition,[1],34.4% (active)
same,inhibition,[8],104%
same,inhibition,[9],109%
COc1ccc(-c2cc(=O)oc3c(C)c(OC(=O)c4cccs4)ccc23)cc1,inhibition,[1],32.9% (active)
same,inhibition,[8],66.8%
same,inhibition,[9],93%
NC(=O)N/N=C/c1c(Sc2nnnn2-c2ccccc2)nc2ccccn2c1=O,inhibition,[1],23.4% (active)
same,inhibition,[8],103%
same,inhibition,[9],105%
CC(C)Nc1ncnc2ccc(Br)cc12,inhibition,[1],24.8% (active)
same,inhibition,[8],118%
same,inhibition,[9],104%
